High-throughput results deposited in PubChem by National Center for Advancing Translational Sciences (NCATS).
Rows were chosen to be rich in hits. Some 14% of all compounds tested hit in one or more screens of this group.
Pf growth 96h: P. falciparum growth inhibition at 96 hour, primary screen for plastid delayed-death inhibitors; hit rate 6.9% among 320,000; P. falciparum luciferase reporter growth, 96 h; Potency, µM (doses to about 28.7 µM), without a hit: at the highest dose activity change, negative = inhibition, hits mostly inhibitors; AID 504834; note: potency is the fitted concentration of half-maximal effect
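Erythrocytes infected with luciferase-expressing P. falciparum were dispensed at 2% hematocrit and 0.05% parasitemia (final), then incubated with compounds 96 hours at 37 C in 5% CO2. Luminescence after detection reagent addition reported growth.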
Sm TGR block: S. mansoni TGR enzyme inhibition. Potency, µM (top dose mostly 114 µM), without a hit: top-dose activity change, negative = inhibition, hits mostly inhibitors. hit rate 3% among 360,000. Q962Y6. purified TGR, DTNB reduction, TNB absorbance 405 nm; note: potency is the fitted concentration of half-maximal effect; nearly all actives have a fitted effect of over 60% in size
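Kinetic colorimetric format: TGR-catalysed, NADPH-driven DTNB reduction monitored via TNB absorbance. Enzyme dispensed at 20 nM; compound exposure 15 min at room temperature before reaction start.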
HCMV antiviral: inhibitors of human cytomegalovirus. HFF cells, HCMV-luciferase reporter, 72 h; stronger effect = lower value. activity change, negative = inhibition, % at 57.5 µM. hit rate 4.5% among 410,000. AID 1259415; in the data active = activity change below about -60%; inconclusive = no clear call, values can overlap the other calls; inactive = above about -39%
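Luciferase read-out from HCMV-luciferase-infected HFFs (MOI 1 PFU/cell) 72 h post infection at 37C; compounds added after 16 h cell attachment; activity normalized between buffer-only basal and Salinomycin (10uM) inhibitor controls.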
Pf growth 48h: inhibits P. falciparum growth in the first generation, 48 h | P. falciparum luciferase growth in erythrocytes, 48 h | Potency, µM (doses to about 28.7 µM), for the others: at the top dose activity change, negative = inhibition, actives largely listed as inhibitors | hit rate 5.9% among 310,000 | AID 504832; note: potency is the fitted concentration of half-maximal effect
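Luciferase-expressing parasites in RBCs, 2% Hct / 0.1% parasitemia final; RPMI 1640 + 0.5% Albumax; 37 C, 5% CO2, one generation; luminescence read-out, lower signal = inhibition.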
Giardia FBPA inh: inhibitors of Giardia lamblia fructose-1,6-bisphosphate aldolase; purified Giardia FBPA; AID 2451; Potency, µM (titrated, usually from 59.6 µM), for the others: at the highest dose activity, negative = inhibition, hits mostly inhibitors; hit rate 0.71% among 290,000; note: potency is the fitted concentration of half-maximal effect; nearly all actives have a fitted effect of over 55% in size
Target sequence (A8B2U2 whole entry, looked up): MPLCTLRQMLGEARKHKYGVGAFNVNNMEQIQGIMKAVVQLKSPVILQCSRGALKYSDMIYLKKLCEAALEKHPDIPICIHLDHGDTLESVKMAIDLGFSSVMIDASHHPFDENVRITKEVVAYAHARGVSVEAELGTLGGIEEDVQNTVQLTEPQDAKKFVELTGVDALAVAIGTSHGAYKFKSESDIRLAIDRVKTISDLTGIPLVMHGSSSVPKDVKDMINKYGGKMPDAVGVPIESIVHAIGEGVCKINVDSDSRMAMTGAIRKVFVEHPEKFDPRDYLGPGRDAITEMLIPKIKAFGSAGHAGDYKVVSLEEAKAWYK
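40 nM FBPA preincubated 10 min at RT with compound (up to 57.5 uM final), then substrate plus GAPDH/TPI/NAD/arsenate coupling and diaphorase/resazurin added. Fluorescence read after 20 min at RT, 525/598 nm.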
Numbers without * were called inactive; ? = inconclusive; / = no result shown; [ ] = dose if it differs, or a comment. Unless noted, calls come from the whole dose curve; as a rule, active = well fitted curve in the direction sought with a large enough effect; inconclusive = small, poorly fitted or top-dose-only effect, or another doubt; inactive = no such curve, though single readings can be large; an effect the other way counts as inactive or inconclusive. % is set by controls: 0 for no effect and ±100 for the full control effect.

SMILES | Pf growth 96h | Sm TGR block | HCMV antiviral | Pf growth 48h | Giardia FBPA inh
CSCCC(NC(=O)c1ccccc1)C(=O)N1CCN(C(c2ccccc2)c2ccccc2)CC1 (centres undefined) | 1.85µM* | -28.0% | -18.7 | ? | /
CC(=O)n1c(C=Nc2ccc(Cl)cc2)c(O)c2ccccc21 | ? | -3.3% | ? | 1.47µM* | ?
Cc1cc(N2CCCCCC2)n2nc(C)c(-c3ccccc3)c2n1 | ? | 20.1% | 30.8 | 14.9% | 10.5%
CCn1c(SCC(=O)c2ccc(Cl)cc2)nnc1-c1ccoc1C | 14.7µM* | 25.1µM* | 14.1 | ? | -12.6%
Cc1ccc(C)c(N2CCN(CCCNC(=O)CCC(=O)N3CCOc4ccc(Cl)cc43)CC2)c1 | 12.7% | -1.7% | -83.3* | ? | /
CN(C)S(=O)(=O)c1ccc(N2CCCC2)c(C(=O)Nc2ccccc2OC(F)F)c1 | 0.0% | 6.9% | 12.2 | ? | 1.1%
COC(=O)CCC(=O)N1CCC(CCC(=O)NCc2ccc(F)cc2)CC1 | 5.22µM* | 4.3% | 82.5 | -5.8% | -0.6%
COc1ccccc1CCNC(=O)C(=O)NCC(c1ccco1)S(=O)(=O)c1ccc(F)cc1 (centres undefined) | / | 17.8µM* | -14.6 | / | /
O=C(Cn1ncc2c3ccccc3n(Cc3cccc(Cl)c3)c2c1=O)N1CCCCC1 | / | 8.0% | -11.2 | / | /
COc1ccc2cc3cc(C(=O)NCCCN4CCOCC4)oc3nc2c1 | 1.17µM* | 0.0% | 40.3 | ? | -4.7%
C/C(=N\Nc1ccc([N+](=O)[O-])cc1)c1ccc(-n2nncc2C)cc1 | 3.9% | -5.0% | -66.4* | 3.6% | 0.6%
O=C(Nc1nc2c(s1)CCCC2)c1cccc(S(=O)(=O)N2CCCc3ccccc32)c1 | ? | 0.9% | ? | 9.28µM* | -3.6%
Cc1c(Cl)cccc1NC(=O)CCN1C(=O)C2CC=CCC2C1=O (centres undefined) | 5.22µM* | -29.8% | -26.0 | 12.6% | /
Cc1sc2nc3ccc(NCc4ccco4)nn3c(=O)c2c1C | -2.9% | 35.5µM* | 22.9 | 2.8% | 0.4%
CCOc1ccc(-n2c(C)c(C(=O)OC)c3cc(O)ccc32)cc1 | ? | -15.4% | -38.6 | ? | -7.4%
COC(=O)C1=CN(c2ccc(OC)cc2OC)C(N)=C(C#N)C1c1cccc([N+](=O)[O-])c1 (centres undefined) | / | / | -21.5 | / | /
CCOC(=O)C1=C(COC(=O)Cc2ccc(Cl)cc2)NC(=O)NC1C (centres undefined) | -14.1% | -7.4% | -73.1* | -20.4% | /
Cc1ccc(NS(=O)(=O)c2cccc(C(=O)Nc3cccnc3)c2)c(C)c1 | / | / | -13.7 | / | /
COc1ccc(CNC(=O)C2CCN(S(=O)(=O)c3cccc(C(F)(F)F)c3)CC2)cc1 | ? | -6.0% | -21.4 | -13.6% | /
O=C(O)c1ccc(Cl)c2c1C1C=CCC1C(c1ccccn1)N2 (centres undefined) | -20.5% | ? | / | / | ?
COc1ccc(/C=N/Nc2nc(C)cc(-c3ccccc3)n2)cc1OC | ? | -22.3% | -86.3* | -6.2% | -9.5%
CC1=C2C(=O)C3C(CC=C4CC(O)CCC43C)C2CCC12OC1CC(C)CNC1C2C (centres undefined) | ? | 6.2% | 15.5 | 13.1µM* | 5.0%
COc1cc(/C=C(/C(=O)c2cccs2)c2nc3ccccc3[nH]2)cc(OC)c1O | ? | 35.5µM* | -102.4* | / | ?
CCCC1CC(C)(c2csc(Nc3ccc(OCC)cc3)n2)OC1=O (centres undefined) | ? | 1.2% | -88.6* | ? | 0.7%
Cn1nnc2c(N3CCN(c4ccccc4F)CC3)ncnc21 | / | 2.2% | -8.7 | / | /
SMILES | Pf growth 96h | Sm TGR block | HCMV antiviral | Pf growth 48h | Giardia FBPA inh
Cc1c(-c2cccc(Cl)c2)nc2ccccc2c1C(=O)NC1CC1 | 10.4µM* | -0.5% | 9.1 | -23.8% | /
CCOC(=O)N1CCN(C(=O)c2ccc(Oc3ccc([N+](=O)[O-])cc3)cc2)CC1 | 43.9%[5.75 µM] | 9.1% | -83.1* | ? | -7.1%
O=C(NCc1ccccc1)C1c2ccccc2OCC(=O)N1Cc1cccnc1 (centres undefined) | / | / | 9.3 | / | /
CC(=O)Nc1ccc(Nc2ccc(S(=O)(=O)C(F)(F)F)cc2[N+](=O)[O-])cc1 | ? | 3.6% | -97.0* | 14.7µM* | 0.1%
CCOC(=O)[C@]12CCC=C1N(CCC1=CCCCC1)C(=O)[C@H](CC(=O)NCCCCc1ccccc1)C2 | / | / | -2.9 | / | /
Cc1ccc2nc3cc([N+](=O)[O-])cc([N+](=O)[O-])c3cc2c1 | ? | 2.51µM* | 57.1 | ? | -16.1%
CCOc1ccc(/C=C/c2nc(C#N)c(N3CCN(c4ccccc4)CC3)o2)cc1 | / | -2.2% | -7.3 | / | /
Cc1ccc(S(=O)(=O)N2CCN(S(=O)(=O)N3CCCCC3)CC2)c(C)c1 | 34.3% | 3.0% | ? | -16.0% | -0.3%
COc1ccc2[nH]cc(CCNc3ccnc(-c4ccccc4C)n3)c2c1 | / | / | / | / | -13.3%
COc1ccc(OC)c(/C=C/c2ccnc3ccccc23)c1 | / | / | -98.3* | / | /
CC(C)(C)NC(=O)C(c1ccc(Cl)cc1)N(Cc1ccco1)C(=O)CCl (centres undefined) | -20.4% | 11.2µM* | 14.7 | ? | -18.6%
COc1ccc(N2CCN(S(=O)(=O)c3cc(Br)cc4c3N(C(=O)C3CC3)CC4)CC2)cc1 | / | -10.9% | -4.4 | / | /
CN(C)c1ccc(C2C=C(c3ccc(Cl)cc3OC(F)F)Nc3ncnn32)cc1 (centres undefined) | 112.0% | 22.4µM* | -21.7 | ? | -25.5%
CC(C)C[C@@H](C(=O)N[C@@H](Cc1c[nH]c2ccccc12)C(N)=O)N1C[C@]2(CCCN2C(=O)[C@H](Cc2ccccc2)NC(=O)[C@H](Cc2ccccc2)NC(=O)[C@H](CCC(N)=O)NC(=O)[C@H](CCC(N)=O)NC(=O)[C@@H]2CCCN2C(=O)[C@H](CCCCN)NC(=O)[C@@H]2CCCN2C(=O)[C@@H](N)CCCNC(=N)N)CC1=O | / | / | / | / | 3.8%
CCOC(=O)c1cnc2ccc(C(=O)OC)cc2c1Nc1ccc2c(c1)OCCO2 | 10.4µM* | 0.5% | -35.7 | ? | 2.3%
Cc1onc(-c2ccccc2)c1C(=O)Nc1nnc(C(C)C)s1 | ? | -20.8% | -0.2 | 18.2% | -20.8%
O=C(CN1C(=O)NC2(CCc3ccccc32)C1=O)NCC(=O)Nc1ccc(F)cc1 (centres undefined) | -20.7% | -1.6% | -12.5 | ? | /
O=S(=O)(c1ccccc1)[C@@]1(c2ccc(Br)cc2)C[C@@H]2ON=C(c3ccccc3)[C@@H]2C1 | ? | -9.9% | -17.4 | ? | /
CCc1cc(=O)oc2c(C)c(OC(C)C(=O)N3CC[C@@]4(O)CCCC[C@H]4C3)ccc12 (some centres undefined) | 11.7µM* | 0.8% | 21.0 | ? | 5.0%
CCOc1ccc(C(=O)NCc2ccco2)cc1 | 12.8% | 9.7%[11.4 µM] | 113.1 | / | ?
O=C1CC(c2ccco2)CC(O)=C1C=NCCN1CCN(C2CC(=O)N(c3ccccc3)C2=O)CC1 (centres undefined) | -11.1% | ? | 4.6 | 7.6% | -7.8%
CCOc1ccccc1NC(=S)NC(=O)C1CC1 | ? | ? | -63.6* | 5.22µM* | /
Cc1cc(NC(=O)CSc2nnc(-c3ccccc3)n2C)no1 | 91.1% | 35.4% | -27.9 | 4.5% | 0.5%
CCCCn1c(N)c(N(CC(C)C)C(=O)c2ccc(-c3ccc(Cl)cc3)o2)c(=O)[nH]c1=O | ? | ? | ? | 16.5% | /
